Source: the supplement of paper PMC13380429

System: Vero E6 infected with SARS-CoV-2
Experiment: inhibition of SARS-CoV-2 cytopathic effect; higher = more antiviral protection, active = above 15
Conditions: 48 h

Measured: inhibition of SARS-CoV-2 cytopathic effect

COC(=O)c1c(C)[nH]c(C)c1C(=O)c1ccccc1Cc1ccccc1
inactive: 1 nM 1.06% | 8.33 nM -1.02% | 100 nM 0.4% | 833.33 nM -3.62% | 10000 nM -3.09%

C[C@]12CC[C@@H]3c4ccc(OC(=O)N(CCCl)CCCl)cc4CC[C@H]3[C@@H]1CC[C@@H]2OP(=O)(O)O [estramustine-phosphate]
inactive: 1 nM -1.79% | 8.33 nM 0.03% | 100 nM -0.34% | 833.33 nM -1.57% | 10000 nM -2.26%

COC(=O)c1sccc1S(=O)(=O)Nc1ccc(Nc2ccccc2)cc1OC
inactive: 1 nM 2.58% | 8.33 nM 5.94% | 100 nM 2.5% | 833.33 nM 5.14% | 10000 nM 8.94%

CCn1cnc2c(Nc3cccc(Cl)c3)nc(N[C@@H]3CCCC[C@@H]3N)nc21
inactive: 1 nM -1.22% | 8.33 nM 0.37% | 100 nM 2.67% | 833.33 nM 3.13% | 10000 nM -29.1%

Clc1ccc(C(c2ccccc2Cl)C(Cl)Cl)cc1 (stereo not given) [mitotane]
inactive: 1 nM -2.51% | 8.33 nM -1.75% | 100 nM -2.14% | 833.33 nM -2.16% | 10000 nM 0.99%

CC1Oc2cc(cnc2N)-c2c(nn(C)c2C#N)CN(C)C(=O)c2ccc(F)cc21 (stereo not given)
inactive: 1 nM -0.41% | 8.33 nM 1.22% | 100 nM 0.495% | 833.33 nM -2.23% | 10000 nM 0.255%

CC(C)C[C@H](NC(=O)[C@@H](O)[C@H](N)Cc1ccccc1)C(=O)O [ubenimex]
inactive: 1 nM -0.51% | 8.33 nM -0.09% | 100 nM 2.6% | 833.33 nM 0.25% | 10000 nM 1.71%

Cc1occc(=O)c1[O-].Cc1occc(=O)c1[O-].[O]=[V+2] [bis(maltolato)oxovanadium(IV)]
inactive: 1 nM 1.28% | 8.33 nM 1.37% | 100 nM 0.44% | 833.33 nM -2.57% | 10000 nM -1.02%

CC(O)c1cc(C(=O)N[C@@H](C)Cn2ccc(-c3ccc(C#N)c(Cl)c3)n2)n[nH]1 (stereo not given in full)
inactive: 1 nM 1.69% | 8.33 nM 0.5% | 100 nM 0.89% | 833.33 nM -0.69% | 10000 nM 0.64%

CCCN(CCC)CCc1ccc(OC)c(OCCc2ccccc2)c1
inactive: 1 nM -1.09% | 8.33 nM -0.82% | 100 nM 0.93% | 833.33 nM 0.13% | 10000 nM -2.05%

C[C@@H]1C[C@@H]([C@H](O)CC2CC(=O)NC(=O)C2)C(=O)[C@@H](C)C1 [cycloheximide]
inactive: 1 nM 2.12% | 8.33 nM 2.86% | 100 nM 6.34%
active: 833.33 nM 27.6% | 10000 nM 17.4%

O=C1C(=Cc2cccnc2)C(=O)c2ccccc21
inactive: 1 nM 1.43% | 8.33 nM 1% | 100 nM 3.58% | 833.33 nM 5.97% | 10000 nM 5.97%

C[C@@H]1COCCN1c1cc(C2([S@](C)(=N)=O)CC2)nc(-c2ccnc3[nH]ccc23)n1
inactive: 1 nM -1.91% | 8.33 nM -1.92% | 100 nM 0.5% | 833.33 nM 1.27% | 10000 nM 1.76%

Cc1ccc(-n2nc(C(C)(C)C)cc2NC(=O)Nc2ccc(OCCN3CCOCC3)c3ccccc23)cc1 [doramapimod]
inactive: 1 nM -2.22% | 8.33 nM 1.14% | 100 nM -0.73% | 833.33 nM 4.29% | 10000 nM 8.03%

CN1CCN(CCCN2c3ccccc3Sc3ccc(S(=O)(=O)N(C)C)cc32)CC1 [thioproperazine]
inactive: 1 nM 0.81% | 8.33 nM 6.36% | 100 nM 5.52% | 833.33 nM 0.03% | 10000 nM 1.7%

CCOC(=O)[C@@H](C)Oc1cccc2c(=O)n(CC(=O)Nc3ccc4c(c3)OCCO4)ccc12
inactive: 1 nM -1.29% | 8.33 nM 1.77% | 100 nM 0.7% | 833.33 nM -5.6% | 10000 nM -5.98%

NC(CO)(CO)CO [trometamol]
inactive: 1 nM -0.18% | 8.33 nM -2.53% | 100 nM -0.26% | 833.33 nM 2.08% | 10000 nM 4.11%

Cc1[nH]c2ccc(O)cc2c1CCN [2-methyl-5-hydroxytryptamine]
inactive: 1 nM -3.47% | 8.33 nM -2.58% | 100 nM -4.33% | 833.33 nM -12.8% | 10000 nM -2.37%

CN(C)CCc1ccc(O)cc1 [hordenine]
inactive: 1 nM 0.04% | 8.33 nM -0.27% | 100 nM 0.47% | 833.33 nM -2.27% | 10000 nM -0.68%

COc1cc(Br)c(Nc2nc(-c3c(C)nc4ncccn34)cs2)c(Br)c1
inactive: 1 nM -0.04% | 8.33 nM 0.45% | 100 nM 1.74% | 833.33 nM -3.16% | 10000 nM 10.6%

COc1cc2c(cc1OC)[C@@H]1Cc3ccc(OC)c(OC)c3CN1CC2 [rotundine]
inactive: 1 nM -0.42% | 8.33 nM -2.68% | 100 nM -1.22% | 833.33 nM 4.97% | 10000 nM 3.54%

CC(C)=CCC/C(C)=C/CC/C(C)=C/C=C/C(C)=C/C(=O)O [peretinoin]
inactive: 1 nM 0.75% | 8.33 nM 0.23% | 100 nM -1.49% | 833.33 nM 0.48% | 10000 nM 0.08%

CN(C)Cc1c(C(=O)NCCOc2ccc(C(=O)NO)cc2)oc2ccccc12
inactive: 1 nM -1.08% | 8.33 nM 3.14% | 100 nM -1.35% | 833.33 nM -15.5% | 10000 nM -26.9%

NC[C@H](O)c1ccc(O)c(O)c1 [norepinephrine]
inactive: 1 nM 1.39% | 8.33 nM -0.56% | 100 nM -2.09% | 833.33 nM 0.33% | 10000 nM -1.61%

O=C(NC1CCC1)c1ccc(C#Cc2cccc(F)c2)nc1
inactive: 1 nM 0.19% | 8.33 nM -1.61% | 100 nM -2.31% | 833.33 nM -1.49% | 10000 nM 2.23%

OC[C@H]1O[C@H]([S-])[C@H](O)[C@@H](O)[C@@H]1O.[Au+] [aurothioglucose]
inactive: 1 nM 0.67% | 8.33 nM -0.7% | 100 nM -0.3% | 833.33 nM 0.93% | 10000 nM 0.69%

CC(C)(C)NCC(O)c1cc(Cl)c(N)c(C(F)(F)F)c1 (stereo not given) [mabuterol]
inactive: 1 nM -0.03% | 8.33 nM -0.53% | 100 nM 3.86% | 833.33 nM -1.18% | 10000 nM -0.72%

CS(=O)(=O)c1ccc(-c2cnc(N)c(C(=O)Nc3ccccc3)n2)cc1
inactive: 1 nM 1.3% | 8.33 nM -2.14% | 100 nM 1.58% | 833.33 nM 0.67% | 10000 nM 2.65%

O=S(=O)(N[C@H]1CC[C@@](c2cc(F)ccc2F)(S(=O)(=O)c2ccc(Cl)cc2)CC1)C(F)(F)F
inactive: 1 nM 2.61% | 8.33 nM 4.08% | 100 nM -0.09% | 833.33 nM -2.63% | 10000 nM -2.01%

O=c1[nH]c(=O)n([C@H]2C[C@H](O)[C@@H](CO)O2)cc1F [floxuridine]
inactive: 1 nM 1.42% | 8.33 nM 1.34% | 100 nM -1.95% | 833.33 nM -2.04% | 10000 nM -4.05%

O=C(c1ccccc1)c1ccc2n1CCC2C(=O)O (stereo not given) [ketorolac]
inactive: 1 nM -4.39% | 8.33 nM -2.99% | 100 nM -1.5% | 833.33 nM 2.44% | 10000 nM -4.37%

N[C@@H]1CCCCN(c2c(F)cc3c(=O)c(C(=O)O)cn(C4CC4)c3c2Cl)C1 [besifloxacin]
inactive: 1 nM -2.51% | 8.33 nM 1.39% | 100 nM 2.41% | 833.33 nM 2.48% | 10000 nM 2.15%

CCNC(=O)NS(=O)(=O)c1sc(CC(C)C)cc1-c1ccc(Cn2c(-c3ccccc3)nc(OC)c2C=O)cc1
inactive: 1 nM -1.39% | 8.33 nM -0.39% | 100 nM 2.26% | 833.33 nM 1.08% | 10000 nM 0.67%

COC(=O)c1cnn(-c2ccc(F)cc2F)c1/C=N/NC(=S)NC(C)(C)C
inactive: 1 nM -1.1% | 8.33 nM 0.05% | 100 nM 2.03% | 833.33 nM 3.03% | 10000 nM 6.39%

COc1ccccc1OCC(O)COC(N)=O (stereo not given) [methocarbamol]
inactive: 1 nM -1.87% | 8.33 nM -0.67% | 100 nM -0.79% | 833.33 nM 2.32% | 10000 nM 1.06%

Cc1noc(C)c1-c1cc(O)cc([C@@H](O)c2ccccc2)c1
inactive: 1 nM -2.32% | 8.33 nM 1.84% | 100 nM -0.24% | 833.33 nM 1.24% | 10000 nM -8.49%

Cc1oc2ccccc2c1CNC(=O)NCc1cccs1
inactive: 1 nM -0.41% | 8.33 nM 1.63% | 100 nM 0.18% | 833.33 nM -0.46% | 10000 nM 3.09%

O=c1c(-n2ccnn2)c[nH]n1-c1cc(N2CCOCC2)ncn1 [molidustat]
inactive: 1 nM 1.15% | 8.33 nM -0.02% | 100 nM -0.4% | 833.33 nM 3.64% | 10000 nM 2.32%

Cc1nc2c(OCc3ccccc3)cccn2c1CC#N
inactive: 1 nM -1.06% | 8.33 nM 0.99% | 100 nM 2.87% | 833.33 nM 0.07% | 10000 nM 1.07%

CN(C(=O)CN(CCO)CC(=O)N(C)C(C)(C)Cc1ccccc1)C(C)(C)Cc1ccccc1 [oxethazaine]
inactive: 1 nM -2.13% | 8.33 nM -0.95% | 100 nM 0.87% | 833.33 nM -0.57% | 10000 nM -13.9%

Oc1ccc(-c2nc3cc(O)cc(Br)c3o2)cc1
inactive: 1 nM 0.68% | 8.33 nM 1.49% | 100 nM 2.09% | 833.33 nM 4.89% | 10000 nM 2.95%
